Compound activity: PubChem, National Center for Advancing Translational Sciences (NCATS)
IL1B secr inh: inflammasome signaling inhibition, IL-1 beta readout; AID 743279; activity change, % at 57.5 µM; THP-1 LPS/ATP IL-1B secretion, AlphaLISA, 16 h; active compounds read low; actives 4.7% (n = 360,000); in the data active means activity change below about -50%; inconclusive means mostly about -30% to -49%
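THP-1 cells pretreated 1 hr with compounds (up to 57.5 uM final), then stimulated with LPS (250 ng/mL final) plus ATP (1.25 mM final); secreted IL-1B measured by AlphaLISA after 16 hr, decreased signal indicating inhibition.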
DT40 TDP1 no CPT: qHTS for Inhibitors of human tyrosyl-DNA phosphodiesterase 1 (TDP1): qHTS in cells in absence of CPT. DT40 Tdp1-/- hTDP1 cells, no CPT, ATP luminescence, 48 h. Potency, µM (doses to about 46.2 µM), actives largely listed as inhibitors. actives 15% (n = 420,000); further: nearly all actives have a fitted effect of over 55% in size
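Chicken DT40 Tdp1-/- cells stably complemented with human TDP1 were seeded at 400 cells/well with DMSO in place of 20 nM camptothecin. After compound pinning, cells grew at least 48 hr at 37 °C; viability read by CellTiter-Glo luminescence.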
HepG2 tox: kills HepG2 cells in TGF-b inhibitor counter-screen. AID 588856. Potency, µM (titrated, usually from 46.1 µM), usual class: cytotoxic. HepG2 CAGA-GFP viability, ATP luminescence, 18 h. actives 0.76% (n = 410,000)
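HepG2 CAGA-GFP cells (1000/well, DMEM with 1% FBS) received compound, then TGF-beta at 500 pg/mL final, and were incubated 18 hours at 37 degrees C. Viability was read by CellTiter-Glo luminescence. Media-only wells were set as complete cell-killing and DMSO as no toxicity.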
DT40 TDP1 CPT: DT40-hTDP1 cell growth loss with CPT | chicken DT40 Tdp1-/-;hTDP1 cells + 20 nM CPT, ATP luminescence, 48 h | Potency, µM (series often up to 46.2 µM), actives largely listed as inhibitors | actives 12% (n = 420,000) | AID 686979; further: nearly all actives have a fitted effect of over 55% in size
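Cell growth measured by CellTiter-Glo luminescence after a minimum 48 h, 37 C compound exposure with 20 nM CPT in Tdp1-knockout DT40 cells stably expressing hTDP1, seeded 400/well; qHTS titration format.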
TGFb inhibitor: blocks TGF-b signaling; HepG2 CAGA-GFP TGF-b/SMAD3 reporter, GFP fluorescence, 18 h; TGF-beta stimulated, 500 pg/mL final; Potency, µM (titrated, usually from 46.1 µM), hits mostly inhibitors; actives 1.2% (n = 410,000); further: nearly all actives have a fitted effect of over 65% in size
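Cell-based qHTS in HEPG2 carrying a CAGA-GFP Smad reporter; compounds added before 500 pg/mL final TGF-beta, 18 h incubation at 37 degrees C, GFP fluorescence quantified per cell by imaging cytometry.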
TDP1 inh: blocks human tyrosyl-DNA phosphodiesterase 1. Q9NUW8. recombinant TDP1, AlphaScreen DNA substrate cleavage. Potency, µM (doses to about 130 µM), hits mostly inhibitors. actives 0.28% (n = 350,000); further: nearly all actives have a fitted effect of over 40% in size
Target sequence (Q9NUW8 whole entry, looked up): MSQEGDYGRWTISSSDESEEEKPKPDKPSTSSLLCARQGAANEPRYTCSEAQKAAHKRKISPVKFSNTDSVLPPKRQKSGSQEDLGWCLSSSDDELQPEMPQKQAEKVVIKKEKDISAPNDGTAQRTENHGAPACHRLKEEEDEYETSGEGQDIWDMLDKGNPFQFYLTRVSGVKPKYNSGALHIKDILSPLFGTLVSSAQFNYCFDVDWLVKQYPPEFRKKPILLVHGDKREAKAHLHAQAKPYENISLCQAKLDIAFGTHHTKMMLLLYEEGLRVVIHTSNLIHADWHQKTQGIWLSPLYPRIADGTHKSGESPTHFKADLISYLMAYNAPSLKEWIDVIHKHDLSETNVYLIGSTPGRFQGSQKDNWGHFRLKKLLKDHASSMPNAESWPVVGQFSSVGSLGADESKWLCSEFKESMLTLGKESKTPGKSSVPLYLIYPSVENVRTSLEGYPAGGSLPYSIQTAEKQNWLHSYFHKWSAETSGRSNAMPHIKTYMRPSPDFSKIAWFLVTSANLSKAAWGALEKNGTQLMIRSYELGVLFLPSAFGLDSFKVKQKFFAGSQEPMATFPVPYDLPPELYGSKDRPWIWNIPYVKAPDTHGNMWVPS
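Steps: enzyme plus compound, 15 min RT; add biotin/phosphotyrosine-FITC oligonucleotide (15 nM final), react 5 min; add donor/acceptor beads (10 ug/ml final), 10 min; read AlphaScreen. Tdp1 at 1 nM final.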
Each line names hits and unclear results; the compound was inactive in the other large screens; ! = not confirmed by another sample. Hits are enriched below; roughly 18% of the tested compounds scored in any of these assays. Unless noted, the call rests on the fitted dose curve; in most records, active means well fitted curve in the direction sought with a large enough effect; inconclusive means small, poorly fitted or top-dose-only effect, or another doubt; inactive means no such curve, though single readings can be large; an effect the other way counts as inactive or inconclusive.

COc1ccc(CCN(C)C(=O)CNC(=O)Cc2cccc3ccccc23)cc1OC	none
Cn1cc(C[C@H](C(=O)O)N2C(=O)c3ccc(C(=O)O)cc3C2=O)c2ccccc21	none (no result: IL1B secr inh, DT40 TDP1 no CPT, HepG2 tox, DT40 TDP1 CPT, TGFb inhibitor)
Cc1cccc(OCCn2cnc(Cl)c2Cl)c1	IL1B secr inh -52
CN(Cc1ccccc1)C(=O)C1CCC(CNS(=O)(=O)c2ccc3c(c2)CCCC(=O)N3)CC1 (stereo not given)	DT40 TDP1 no CPT inconclusive, DT40 TDP1 CPT inconclusive (no result: IL1B secr inh)
Cc1cccc(NC(=S)NC(C)(C)CC(C)(C)C)c1	DT40 TDP1 no CPT 18µM, TGFb inhibitor inconclusive
S=C(NNc1cccc(Cl)c1)NC1CCCCC1	IL1B secr inh -108, DT40 TDP1 no CPT inconclusive, DT40 TDP1 CPT inconclusive, TGFb inhibitor inconclusive
CCN(CC)C(=O)C1=C(C)N(Cc2ccc(F)cc2)C(=O)C(CC(=O)NCCN2CCOCC2)C1 (stereo not given)	none (no result: TDP1 inh)
Cc1ccc(NC(=O)c2cnccn2)cc1S(=O)(=O)N(C)C	none
Cc1cc(C(c2nnnn2Cc2ccccc2)N2CCOCC2)c(C)n1-c1ccc2c(c1)OCO2 (stereo not given)	IL1B secr inh -97, DT40 TDP1 no CPT 16µM, DT40 TDP1 CPT inconclusive
CC12CCC(C(=O)N3CCCCC3)([C@H](Br)C1=O)C2(C)C (stereo not given in full)	TGFb inhibitor inconclusive
Cc1cc(C)nc(N2CCC(C(=O)Nc3ccc(Oc4ccccc4)cc3)CC2)n1	DT40 TDP1 no CPT 8.2µM, DT40 TDP1 CPT 5.8µM
O=C(Nc1ccccc1N1CCCC1)C1CC(=O)N(Cc2ccccc2)C1 (stereo not given)	none
CCOC(=O)N1CCN(C(=O)C[C@@H]2C[C@@]3(C(=O)OCC)CCC=C3N(Cc3cccc4ccccc34)C2=O)CC1	DT40 TDP1 no CPT 16µM, DT40 TDP1 CPT inconclusive (no result: HepG2 tox, TGFb inhibitor, TDP1 inh)
CC1CC(C)CN(S(=O)(=O)c2cccc(C(=O)N3CCN(c4ccc(F)cc4)CC3)c2)C1 (stereo not given)	DT40 TDP1 no CPT 20.6µM, DT40 TDP1 CPT inconclusive, TGFb inhibitor inconclusive
Cc1cccc(C#Cc2ccccc2)n1	DT40 TDP1 no CPT 30µM!, DT40 TDP1 CPT inconclusive
Cc1noc(C)c1CSCC(=O)Nc1cccc(C(F)(F)F)c1	none
Cc1ccc(S(=O)(=O)N2C[C@H]3N(C(=O)OC(C)C)N(C(=O)OC(C)C)C[C@H](OC(=O)NC4CC4)[C@@]3(O)C2)cc1	DT40 TDP1 no CPT inconclusive (no result: TDP1 inh)
Cc1cccc(NC(=O)C(C)SCc2nc3sc4c(c3c(=O)[nH]2)CCCC4)n1 (stereo not given)	DT40 TDP1 no CPT inconclusive, DT40 TDP1 CPT inconclusive
Cc1cc(S(=O)(=O)Nc2ccc(C(=O)NC3CC3)cc2)ccc1F	none (no result: TDP1 inh)
Cc1cc(C)n(C(C)CC(=O)Nc2ccc3c(c2)OCCO3)n1 (stereo not given)	none
Cc1oc(-c2ccccc2Cl)nc1CSc1nc2ncccc2[nH]1	DT40 TDP1 no CPT inconclusive, DT40 TDP1 CPT inconclusive (no result: IL1B secr inh)
COc1cc2nc(NCC3CCCO3)n3nc(-c4cccnc4)nc3c2cc1OC (stereo not given)	DT40 TDP1 no CPT 21µM, DT40 TDP1 CPT 9.2µM
Cc1cc(C(=O)CSc2n[nH]c(N)n2)c(C)n1-c1ccc(F)cc1	DT40 TDP1 no CPT inconclusive, DT40 TDP1 CPT 20.6µM
Cc1cccc(NC(=O)Cn2c(=O)nc(-c3ccccc3)c3ccccc32)c1C	DT40 TDP1 no CPT 20.6µM, DT40 TDP1 CPT inconclusive (no result: IL1B secr inh)
